{
  "source": "PubChem BioAssay (Tox21)",
  "note": "The source made the active and inactive calls. Calls come from the whole dose curve; as a rule, active = well fitted curve in the direction sought with a large enough effect in the repeat runs; inconclusive = weak or mixed curves; inactive = flat fitted curve, though single readings scatter. % is set by controls: 0 for no effect and ±100 for the full control effect.",
  "data": [
    {"experiment": "qHTS assay to test for compound auto fluorescence at 460 nm (blue) in HEK293 cell free culture (AID 720681)", "conditions": "cell-free medium, autofluorescence 405/460 nm (blue); series mostly up to 91.3 µM; fluorescence, % of fluorescent control: at the top concentration", "excerpt": "U.S. Tox21 Program National Center for Advancing Translational Sciences [NCATS] NIH Chemical Genomics Center [NCGC] U.S. Environmental Protection Agency [EPA] National Institutes of Environmental Health Sciences [NIEHS] National Toxicology Program [NTP] U.S. Food and Drug Administration [FDA] Tox21 Assay Overview: Compound auto fluorescence often interferes with screening of the compound library against various biological targets and signaling pathways. Some of these compounds may have fluorophoric properties. Such properties may interfere with the assay outputs resulting in false positives and/or negatives. To decrease such complications and ensure the compound activities are relevant in terms of biological response, the Tox21 10K compound library was screened for auto fluorescence. From the fluorophores used as reporter signals in our screening assays, the auto fluorescence equivalencies of compounds against three fluorophores have been evaluated: Triamterene, Fluorescein and Rose Bengal sodium for blue, green and red fluorescence, respectively. The fluorescence intensities were measured using Excitation/Emission wavelengths at 405/460nm, 485/535nm and 540/590nm for blue, green and red labels, respectively. This assay includes the blue fluorescence data.\nTox21 Assay Protocol Summary: 5 uL of culture medium (DMEM containing 10% FBS) per well was dispensed into black wall/clear bottom 1536-well plates using a Multidrop Combi Dispenser (ThermoFisher Scientific, Waltham, MA). After 23 nL compound or DMSO vehicle was transferred into assay plate by a pintool work station (Kalypsys, San Diego, CA), fluorescence intensities in the assay plates were measured by an Envision (PerkinElmer, Shelton, CT) plate reader using three labels for measuring blue, green and red fluorescence at […] 460, 535 and 590nm respectively.", "values": [
      {"compound": "CCCCOCCOC(=O)COc1cc(Cl)c(Cl)cc1Cl", "fluorescence, % of fluorescent control": "-0.0521% (inactive)"},
      {"compound": "CC(C)c1ccc2ncccc2c1", "fluorescence, % of fluorescent control": "0.0212% (inactive)"},
      {"compound": "CCCc1nn(C)c2c(=O)[nH]c(-c3cc(S(=O)(=O)N4CCN(C)CC4)ccc3OCC)nc12", "fluorescence, % of fluorescent control": "0.168% [at 46 µM] (inactive)"},
      {"compound": "Cc1ccc(C(=O)c2ccc(CC(=O)O)n2C)cc1", "fluorescence, % of fluorescent control": "0.0612% [at 18.6 µM] (inactive)"},
      {"compound": "CC(C)COC(=O)c1ccc(N)cc1", "fluorescence, % of fluorescent control": "-0.0414% [at 46 µM] (inactive)"},
      {"compound": "OCCc1ccccn1", "fluorescence, % of fluorescent control": "-0.462% (inactive)"},
      {"compound": "Cc1ccnc(NS(=O)(=O)c2ccc(N)cc2)n1", "fluorescence, % of fluorescent control": "-0.0731% [at 18.6 µM] (inactive)"},
      {"compound": "C[N+]12CCC(CC1)C(OC(=O)C(O)(c1ccccc1)c1ccccc1)C2", "note": "(stereo not given)", "fluorescence, % of fluorescent control": "0.066% [at 18.6 µM] (inactive)"},
      {"compound": "NCCCC(N)(C(=O)O)C(F)F", "note": "(stereo not given)", "fluorescence, % of fluorescent control": "0.0241% [at 46 µM] (inactive)"},
      {"compound": "CN1[C@@H]2CC[C@H]1CC(OC(=O)C(O)c1ccccc1)C2", "note": "(stereo not given in full)", "outcome": "inactive"},
      {"compound": "CCOC(=O)c1cnc2c(cnn2CC)c1NN=C(C)C", "fluorescence, % of fluorescent control": "3.19% [at 46 µM] (inactive)"},
      {"compound": "COc1ccnc(CS(=O)c2nc3cc(OC(F)F)ccc3[nH]2)c1OC", "note": "(stereo not given)", "outcome": "inactive"},
      {"compound": "CO[Si](C)(OC)c1ccccc1", "fluorescence, % of fluorescent control": "-0.0025% (inactive)"},
      {"compound": "CCCCN1C=CN(C)C1", "fluorescence, % of fluorescent control": "-0.116% [at 18.6 µM] (inactive)"},
      {"compound": "O=Cc1cccc(Br)c1", "fluorescence, % of fluorescent control": "-0.135% [at 95.7 µM] (inactive)"},
      {"compound": "CCCCCCC#CC(=O)OC", "fluorescence, % of fluorescent control": "-0.032% (inactive)"},
      {"compound": "Clc1cc(Cl)cc(Cl)c1", "fluorescence, % of fluorescent control": "-0.0441% (inactive)"},
      {"compound": "C[N+](C)(C)CCCCCCCCCC[N+](C)(C)C", "fluorescence, % of fluorescent control": "-0.0701% [at 46 µM] (inactive)"},
      {"compound": "Cc1ncc(COP(=O)(O)O)c(C=O)c1O", "fluorescence, % of fluorescent control": "0.459% [at 46 µM] (inactive)"},
      {"compound": "NCCCC[C@H](N[C@@H](CCc1ccccc1)C(=O)O)C(=O)N1CCC[C@H]1C(=O)O", "fluorescence, % of fluorescent control": "-0.095% [at 18.6 µM] (inactive)"},
      {"compound": "NC(N)=NCCN1CCCCCCC1", "fluorescence, % of fluorescent control": "-0.0671% [at 18.6 µM] (inactive)"},
      {"compound": "CCCOC(=O)CC", "fluorescence, % of fluorescent control": "0.0873% (inactive)"},
      {"compound": "O=S(=O)(O)c1cccc2c(S(=O)(=O)O)cccc12", "fluorescence, % of fluorescent control": "-0.225% (inactive)"},
      {"compound": "O=C1CCCCCCCCCCCCCCO1", "fluorescence, % of fluorescent control": "0.0175% (inactive)"},
      {"compound": "CC(=O)OCC(=O)[C@@]1(O)[C@H](C)C[C@H]2[C@@H]3CCC4=CC(=O)C=C[C@]4(C)[C@@]3(F)[C@@H](O)C[C@@]21C", "outcome": "inactive"},
      {"compound": "CC(=O)N[C@H]1[C@H]([C@H](O)[C@H](O)CO)OC(C(=O)O)=C[C@@H]1N=C(N)N", "fluorescence, % of fluorescent control": "-0.0157% [at 46 µM] (inactive)"},
      {"compound": "CCCCCCCC1CCCC1=O", "note": "(stereo not given)", "fluorescence, % of fluorescent control": "0.0243% (inactive)"},
      {"compound": "N[C@H](C(=O)O)[C@@H](O)c1ccc(O)c(O)c1", "fluorescence, % of fluorescent control": "5.3% [at 46 µM] (inactive)"},
      {"compound": "O=C(O)CNC(=O)c1ccc(CO)o1", "fluorescence, % of fluorescent control": "-0.0173% (inactive)"},
      {"compound": "C=CC(=O)OCCCl", "fluorescence, % of fluorescent control": "0.0588% [at 95.7 µM] (inactive)"},
      {"compound": "O=C(O)c1cn(C2CC2)c2cc(N3CCNCC3)c(F)cc2c1=O", "fluorescence, % of fluorescent control": "-0.0136% [at 18.6 µM] (inactive)"},
      {"compound": "C1CCC2=NCCCN2CC1", "fluorescence, % of fluorescent control": "0.0817% (inactive)"},
      {"compound": "CCN(CC#N)c1cccc(C)c1", "fluorescence, % of fluorescent control": "0.0512% (inactive)"},
      {"compound": "O=S(=O)(O)c1cccc2ccccc12", "fluorescence, % of fluorescent control": "-0.0794% (inactive)"},
      {"compound": "NS(=O)(=O)Cc1noc2ccccc12", "fluorescence, % of fluorescent control": "-0.0119% [at 46 µM] (inactive)"},
      {"compound": "CO[C@@]1(NC(=O)CSC[C@@H](N)C(=O)O)C(=O)N2C(C(=O)O)=C(CSc3nnnn3C)CS[C@@H]21", "fluorescence, % of fluorescent control": "0.76% [at 46 µM] (inactive)"},
      {"compound": "CCCCCCCCCCCCSC", "fluorescence, % of fluorescent control": "0.113% (inactive)"},
      {"compound": "COc1cc(C)nc(-n2nc(C)cc2OC)n1", "fluorescence, % of fluorescent control": "-0.0196% [at 18.6 µM] (inactive)"},
      {"compound": "Nc1ccn([C@@H]2O[C@H](CO)[C@@H](O)[C@@H]2O)c(=O)n1", "fluorescence, % of fluorescent control": "-0.0081% (inactive)"},
      {"compound": "C=CCCCCCCCCC(=O)OCC", "fluorescence, % of fluorescent control": "0.047% (inactive)"}
    ]}
  ]
}
